These results are taken from PubChem BioAssay (Tox21).

A number with no mark means an inactive call. Inconclusive results are not listed. The source made the active and inactive calls. Unless noted, the call rests on the fitted dose curve; in most records, active means well fitted curve in the direction sought with a large enough effect in the repeat runs; inconclusive means weak or mixed curves; inactive means no such curve, though single readings can be large; an effect the other way counts as inactive or inconclusive.

A short description of experiment [1]: A CellTox Green Cytotoxicity Assay to monitor cytotoxicity in HepG2 cells - 0 hour (AID 1224882). Further: nearly all actives have a fitted effect of over 35% in size. The essentials:
(§1)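 Measurements at 0, 8, 16, 24, 32 and 40 h of treatment captured CellTox Green fluorescence in HepG2 cells that had been co-plated with reagent and preincubated 5 h at 37 C/5% CO2.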

Experiment [2] is described as follows: A CellTox Green Cytotoxicity Assay to monitor cytotoxicity in HepG2 cells - 32 hour (AID 1224883). Further: nearly all actives have a fitted effect of over 50% in size. In short, it runs like this: as §1
Experiment [3] is described as follows: A CellTox Green Cytotoxicity Assay to monitor cytotoxicity in HEK293 cells - 8 hour (AID 1224884). Further: nearly all actives have a fitted effect of over 35% in size. In short, it runs like this: (§2)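 Tox21 screen in HEK293: membrane-impermeant cyanine dye fluoresces on binding dead-cell DNA; compound pinned 5 h post-seeding, plates held at 37 C, signal read repeatedly through 40 h.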
Experiment [4] is described as follows: qHTS RealTime-Glo MT Cell Viability Assay in HepG2 cells - 16 hour (AID 1224885). Further: nearly all actives have a fitted effect of over 50% in size. In short, it runs like this: (§3)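 Viability was tracked continuously by NanoLuc luminescence from prosubstrate reduced by living HepG2 cells, at successive time points over 40 h of compound exposure. Cells with reagent were preincubated 5 h at 37 °C before compound addition.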
Experiment [5] is described as follows: qHTS RealTime-Glo MT Cell Viability Assay in HEK293 cells - 24 hour (AID 1224886). Further: top concentration of the series differs between compounds; nearly all actives have a fitted effect of over 50% in size. In short, it runs like this:
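Viability tracked continuously by luminescence as live cells reduce a prosubstrate for NanoLuc; HEK293 cells preincubated 5 h, compound-treated at 37 C, and read at 0, 8, 16, 24, 32 and 40 h.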

The nature of experiment [6]: qHTS RealTime-Glo MT Cell Viability Assay in HEK293 cells - 8 hour (AID 1224887). Further: nearly all actives have a fitted effect of over 50% in size. Further: potency means the concentration at half of the fitted maximal effect. The essentials:
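HEK293 + NanoLuc + prosubstrate, 600 cells/well; 5 h, 37 C/5% CO2; compound 23 nL in DMSO by pintool; 37 C; luminescence read at 0, 8, 16, 24, 32 and 40 h time points.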

Experiment [7] can be described thus: A CellTox Green Cytotoxicity Assay to monitor cytotoxicity in HEK293 cells - 16 hour (AID 1224888). Further: nearly all actives have a fitted effect of over 35% in size. The essentials:
as §2

Experiment [8] in a line: qHTS RealTime-Glo MT Cell Viability Assay in HepG2 cells - 0 hour (AID 1224889). Further: nearly all actives have a fitted effect of over 50% in size. In short, it runs like this:
as §3

Experiment [9] can be described thus: A CellTox Green Cytotoxicity Assay to monitor cytotoxicity in HepG2 cells - 8 hour (AID 1224890). Further: nearly all actives have a fitted effect of over 45% in size. The essentials: as §1
Experiment [10] is described as follows: qHTS assay to identify small molecule antagonists of the estrogen receptor alpha (ER-alpha) signaling pathway using the BG1 cell line in the presence of 0.1 nM 17-beta-estradiol - cell viability counter screen (AID 1259241). Further: nearly all actives have a fitted effect of over 40% in size. In short, it runs like this:
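Live-cell protease activity (CellTiter-Fluor fluorescence, 30 min) was read in the same wells after VM7Luc4E2 cells had been exposed to compounds with 0.1 nM 17beta-estradiol for 22 hr at 37C.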

Experiment [11] in a line: qHTS assay to identify small molecule antagonists of the androgen receptor (AR) signaling pathway using the MDA cell line in the presence of 0.5 nM R1881 - cell viability counter screen (AID 1259242). Further: nearly all actives have a fitted effect of over 45% in size. In short, it runs like this:
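Concentration-response screen of compounds for toxicity in MDA-kb2 reporter cells: 16 hr at 37C with 0.5 nM R1881, endpoint live-cell protease fluorescence measured in the reporter wells.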

A short description of experiment [12]: qHTS assay to identify small molecule HDAC inhibitors (AID 1259364). Further: potency means the concentration at half of the fitted maximal effect.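 Further: wild-type HCT-116 cells with endogenous class I/II HDAC activity; nearly all actives have a fitted effect of over 45% in size.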 In short, it runs like this: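 Screening used wild-type human colon HCT-116 cells incubated overnight, dosed with compounds for 2 hours, and assayed with a homogeneous luminogenic HDAC I/II reagent for 30 minutes at room temperature.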
Experiment [13] in a line: qHTS assay to identify small molecule agonists of the sonic hedgehog signaling (Shh) pathway - cell viability counter screen (AID 1259366). Further: nearly all actives have a fitted effect of over 50% in size. In short, it runs like this: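 CellTiter-Fluor fluorescence read-out, 1 hr at 37C, added after 23hr compound exposure. Cells: 3T3 Gli1-Luc, an NIH/3T3 clone with stably integrated Gli1-Luc reporter, plated 4hr before compound.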
Experiment [14] in a line: qHTS assay to identify small molecule antagonists of the sonic hedgehog signaling (Shh) pathway - cell viability counter screen (AID 1259367). Further: nearly all actives have a fitted effect of over 55% in size. In short, it runs like this: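 Fluorescence read-out (CellTiter-Fluor, 1 hr at 37C) taken after 23 hr compound treatment of 3T3 Gli1-Luc cells stimulated with conditioned medium. Cells were seeded at 2,000 per well and pre-incubated 4 hr.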

Experiment [15] is described as follows: qHTS assay to identify small molecule agonists of the sonic hedgehog signaling (Shh) pathway (AID 1259368; calls by dose curve;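 further: NIH/3T3-derived 3T3Gli1-Luc cells carrying a stable Gli1-driven firefly luciferase reporter; series mostly up to about 92 µM; nearly all actives have a fitted effect of over 15% in size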). In short, it runs like this:
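Hedgehog pathway agonism scored by increased firefly luciferase luminescence in 3T3Gli1-Luc cells treated 24 hr at 37 C; detection used a 30 min room-temperature reagent incubation.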

Experiment [16] is described as follows: qHTS assay to identify small molecule HDAC inhibitors - cell viability counter screen (AID 1259365). The essentials:
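HCT-116 (wild type), 1,500 cells/well, overnight 37C/5% CO2; compound in DMSO 2hr; CellTiter-Glo 30min RT; luminescence read.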

The target in experiment [17] is Estrogen receptor (Homo sapiens) (UniProt P03372). Put plainly: qHTS assay to identify small molecule antagonists of the estrogen receptor alpha (ER-alpha) signaling pathway using the BG1 cell line in the presence of 0.1 nM 17-beta-estradiol (AID 1259244). Further: nearly all actives have a fitted effect of over 50% in size. In short, it runs like this: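 Compounds were tested against 0.1 nM (final) 17beta-estradiol in VM7Luc4E2 cells, which express full-length ER-alpha and an ERE-luciferase reporter; luminescence was recorded following 22 h exposure.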

Experiment [18] in a line: qHTS assay to identify small molecule phospholipidosis (PLD) inducers (AID 1259344; active means well fitted curve in the direction sought with a large enough effect; an effect the other way counts as inactive or inconclusive). In short, it runs like this:
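Read-out is LipidTOX Red fluorescence (ex 595/em 615) imaged in HepG2 cells after 24 h compound exposure at 37 C, with Hoechst nuclear counterstain (ex 352/em 461) allowing per-cell normalisation.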

Estrogen receptor (Homo sapiens), sequence (P03372 whole entry, looked up): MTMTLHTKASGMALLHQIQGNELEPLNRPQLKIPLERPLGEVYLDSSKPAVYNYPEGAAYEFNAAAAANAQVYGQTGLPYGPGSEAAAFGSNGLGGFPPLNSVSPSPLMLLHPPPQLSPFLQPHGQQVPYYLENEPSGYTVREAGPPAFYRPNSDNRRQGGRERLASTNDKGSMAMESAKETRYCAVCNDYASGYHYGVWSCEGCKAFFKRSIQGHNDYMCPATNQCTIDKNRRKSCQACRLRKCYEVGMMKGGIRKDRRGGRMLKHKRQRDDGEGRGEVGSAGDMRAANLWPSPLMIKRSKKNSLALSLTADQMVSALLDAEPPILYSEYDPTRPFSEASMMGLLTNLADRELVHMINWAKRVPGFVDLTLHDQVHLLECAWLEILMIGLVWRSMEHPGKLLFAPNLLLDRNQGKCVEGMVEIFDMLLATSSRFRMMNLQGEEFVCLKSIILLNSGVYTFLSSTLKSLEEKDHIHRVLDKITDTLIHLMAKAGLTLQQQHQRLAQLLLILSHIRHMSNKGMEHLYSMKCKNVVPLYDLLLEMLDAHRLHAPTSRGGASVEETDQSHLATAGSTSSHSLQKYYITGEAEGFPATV

In the case of `NC(=O)N1c2ccccc2CC(=O)c2ccccc21`, the Potency entry in experiment [1], in experiment [2], in [5], in experiment [6], in experiment [8] and in experiment [12] was “inactive” throughout. Besides, the Potency entry in [13] and in experiment [14] was “inactive” throughout. Besides, the compound was called inactive in [3], in experiment [4], in experiment [7], in [9], in experiment [10] and in experiment [11]. Also, the compound was called inactive in [15].

In the case of `O=C1c2ccccc2C(=O)c2cc(O)ccc21`, the Potency entry in experiment [1], in [2], in [8], in experiment [13] and in experiment [14] was “inactive” throughout. Besides, the compound was called inactive in experiment [3], in experiment [7], in experiment [9], in experiment [10], in experiment [11] and in experiment [16]. For the same compound, the result in [15] was inactive. Further, the figures for the Potency in experiment [6] and in [12] were 55 µM (active) and 7.7 µM (active), respectively.

As to `CCC(=O)OCc1ccccc1`, the Potency result in experiment [1], in experiment [2], in experiment [5], in [6], in experiment [8] and in experiment [12] was “inactive” throughout. For the same compound, the Potency entry in experiment [13] and in experiment [14] was “inactive” each time. Also, the call in [3], in experiment [4], in experiment [7], in [9], in experiment [10] and in experiment [11] was inactive. Besides, the compound was called inactive in experiment [16] and in experiment [15].

As for `CCOC(=O)CCC(=O)OCC`, the Potency entry in experiment [1], in [2], in [5], in [6], in experiment [8] and in experiment [12] was “inactive” each time. The Potency result in experiment [13] and in experiment [14] was “inactive” throughout. For the same compound, the call in experiment [3], in experiment [4], in [7], in experiment [9], in [10] and in [11] was inactive. In addition, the result in experiment [17], in experiment [16] and in experiment [15] was inactive.

With `FB(F)F`, the Potency entry in experiment [1], in [2], in experiment [6], in experiment [8], in [12] and in experiment [13] was “inactive” throughout. The Potency entry in experiment [14] is “inactive”. Also, the call in [3], in [4], in experiment [7], in experiment [9], in experiment [10] and in experiment [11] was inactive. Further, the result in [17] and in [15] was inactive.

`O=C(c1ccccc1)C1(O)CCCCC1`: the Potency entry in [1], in [2], in experiment [5], in experiment [6], in experiment [8] and in experiment [12] was “inactive” in each case. Moreover, the Potency entry in [13] and in experiment [14] was “inactive” in each case. The outcome in experiment [4], in experiment [7], in experiment [9], in [10], in experiment [11] and in experiment [16] was inactive. Also, the compound was classed as inactive in experiment [15].

Turning to `CCCc1nn(C)c2c(=O)[nH]c(-c3cc(S(=O)(=O)N4CCN(C)CC4)ccc3OCC)nc12`, the Potency result in [1], in experiment [2], in [6], in [8], in [12] and in experiment [13] was “inactive” in each case. Further, the Potency result in experiment [14] was “inactive”. Further, the outcome in experiment [3], in experiment [4], in experiment [7], in [9], in [10] and in experiment [11] was inactive. Further, the compound was classed as inactive in experiment [18], in experiment [16] and in experiment [15].

As to `CC(=O)c1cnccn1`, the Potency entry in experiment [1], in [2], in [5], in experiment [6], in [8] and in experiment [12] was “inactive” each time. The Potency entry in [13] and in experiment [14] was “inactive” each time. In addition, the compound was called inactive in [3], in [10], in experiment [11], in experiment [17], in experiment [16] and in experiment [15].

`CN1CCC(=C2c3ccccc3CCc3cccnc32)CC1`: the Potency entry in experiment [1], in experiment [5], in experiment [6], in experiment [8] and in experiment [12] was “inactive” each time. Also, the outcome in experiment [3], in [4], in experiment [7], in [9], in experiment [10] and in experiment [11] was inactive. The result in [17] and in experiment [15] was inactive.
